Measured values published in PubChem BioAssay (NCATS).
Inconclusive results are not listed. Where a call stands in place of a potency, no number is given. The source made the active and inactive calls. Calls follow the shape of the dose curve; as a rule, active = well fitted cell-killing curve with a large enough effect; inconclusive = small, poorly fitted or top-dose-only effect; inactive = flat fitted curve, though single readings scatter.

Test: qHTS of pediatric cancer cell lines to identify multiple opportunities for drug repurposing: Primary screen for TC32 cells (AID 1347089); also: nearly all actives have a fitted effect of over 60% in size
Conditions: TC32 Ewing sarcoma viability, CellTiter-Glo luminescence, 48 h; series mostly up to 45.8 µM
Text: Drug repurposing or repositioning has been offered as a strategy for drug development in oncology programs. This approach has special potential for childhood cancers and other rare or orphan diseases, where the expected return on new drug development has been a disincentive to pharmaceuticals.
In this project we exploit the poly-pharmacology of drugs to discover new indications via phenotypic screening of a panel of 19 well-characterized cell lines derived from solid tumors seen in children and adolescents. The goal is to identify approved drugs with previously unrecognized anticancer properties that has the potential to reveal new mechanisms and biological processes involved in carcinogenesis or drug resistance. We employed a titration-based paradigm (quantitative high-throughput screening or qHTS), where all compounds were tested at multiple concentrations for their effect on cell viability. Concentration-response curves (CRCs) were derived directly from the primary screen, and both potency and efficacy values were used to identify compounds with robust bioactivity profiles. We screened the NIH Chemical Genomics Center (NCGC) Pharmaceutical Collection (NPC) and Mechanism Interrogation Plate (MIPE) small molecule collections of approved and investigational compounds against these cell lines; and measured metabolically active cells after 48 hours of compound treatment as a proxy for cell viability.
Assay Submitter: Nathalia J. Martinez, National Center for Advancing Translational Sciences, National Institutes of Health, Rockville, MD, USA; email: natalia.martinez@nih.gov
[1] Shen, M et al. Quantitative high-throughput phenotypic screening of pediatric cancer cell lines identifies multiple opportunities for drug repurposing. Oncotarget 2017 Dec 19;9(4):4758-4772. PMID 29435139.
The cells were obtained from University of North Carolina (UNC), Pediatric Preclinical Testing Program (PPT), and Coriell Institute (CI).
qHTS cell viability assay:
Cells were assayed in growth media at a density of 500-1,000 cells/well. Five microliters of cells were dispensed into 1,536-well, white, solid-bottom, TC-treated plates (Greiner Bio One) using a multidrop dispenser and incubated at 37 degrees C, 5% CO2, under a humidified atmosphere for 5 hours. Twenty-three nanoliters of compounds and controls (neutral control DMSO or positive control bortezomib at final concentration of 2.3 uM) were subsequently transferred by Kalypsys pintool. For primary screens, the MIPE collection was tested at 11-point dilutions (final concentrations range from 0.78 nM to 46 µM) and the NPC collection at 8-point dilutions (final concentrations range from 0.59 nM to 46 µM). Compounds tested in follow-up screens were assayed at 11-point dilutions. Cells were incubated for 48 hours, followed by addition of 3 uL of CellTiter-Glo (Promega). After a 15min incubation at room temperature, samples were analyzed for luminescence intensity using a ViewLux High-throughput CCD imager equipped with clear filters.
Potency is read from the fitted curve at half-maximal effect.

Row | Structure (SMILES) | Potency
1 | NC(=O)c1cc[n+](CC2=C(C(=O)[O-])N3C(=O)[C@@H](NC(=O)Cc4cccs4)[C@H]3SC2)cc1 | inactive
2 | CCCCCCCCCCCCCCNCCO | inactive
3 | CC(=O)Oc1ccc(C(c2ccc(OC(C)=O)cc2)c2ccccn2)cc1 | inactive
4 | O=C1c2ccccc2C(=O)C1c1ccccc1 | inactive
5 | CN(C/C=C/c1ccccc1)Cc1cccc2ccccc12 | inactive
6 | OCc1ccccc1O | inactive
7 | CC(=O)c1ccc2c(c1)N(CCCN1CCC(CCO)CC1)c1ccccc1S2 | inactive
8 | CCC(C(=O)OCCN(CC)CC)c1ccccc1 (stereo not given) | inactive
9 | CC/C(=C(/CC)c1ccc(O)cc1)c1ccc(O)cc1 | inactive
10 | C[C@H]1C[C@H]2[C@@H]3CCC4=CC(=O)C=C[C@]4(C)[C@@]3(Cl)[C@@H](O)C[C@]2(C)[C@@]1(O)C(=O)CO | inactive
11 | NC[C@H]1O[C@H](O[C@H]2[C@H](O)[C@@H](O[C@H]3O[C@H](CO)[C@@H](O)[C@H](N)[C@H]3O)[C@H](N)C[C@@H]2N)[C@H](N)[C@@H](O)[C@@H]1O | inactive
12 | COc1cccc(OC)c1C(=O)N[C@@H]1C(=O)N2[C@@H]1SC(C)(C)[C@@H]2C(=O)O | inactive
13 | COc1cc(C(=S)N2CCOCC2)cc(OC)c1OC | inactive
14 | CCOC(=O)c1cccc(N)c1 | inactive
15 | c1ccc(-c2ccc(C(c3ccccc3)n3ccnc3)cc2)cc1 (stereo not given) | inactive
16 | C[C@]12CCC(=O)C=C1CC[C@H]1[C@@H]3CC[C@](O)(C(=O)CO)[C@@]3(C)C[C@H](O)[C@@]12F | inactive
17 | CC(=O)OCC(=O)NCCCOc1cccc(CN2CCCCC2)c1 | inactive
18 | CN(C)CCCOc1nn(Cc2ccccc2)c2ccccc12 | inactive
19 | CN1CCN(C(c2ccccc2)c2ccccc2)CC1 | inactive
20 | CCCC(=O)Nc1ccc(OCC(O)CNC(C)C)c(C(C)=O)c1 (stereo not given) | inactive

Row | Structure (SMILES) | Potency
21 | C[C@H](CCC(=O)O)[C@H]1CC[C@H]2[C@@H]3C(=O)C[C@@H]4CC(=O)CC[C@]4(C)[C@H]3CC(=O)[C@]12C | inactive
22 | CCCN1CCCC[C@H]1C(=O)Nc1c(C)cccc1C | inactive
23 | COc1cc(C=C2CCC/C(=C\c3ccc(O)c(OC)c3)C2=O)ccc1O | 938 nM (active)
24 | CCCCN1CCCC1C(=O)Nc1c(C)cc(C)cc1C (stereo not given) | inactive
25 | O=C1OC2(c3ccc(O)cc3Oc3cc(O)ccc32)c2ccccc21 | inactive
26 | O=C(CCN1CCC(c2ccccc2)C1)c1ccc2c(c1)OCCO2 (stereo not given) | inactive
27 | O=c1ccc2ccccc2o1 | inactive
28 | CN1CCC(=C2c3ccccc3Sc3ccccc32)CC1 | inactive
29 | C[C@H]1[C@H](NC(=O)/C(=N/OC(C)(C)C(=O)O)c2csc(N)n2)C(=O)N1S(=O)(=O)O (stereo in doubt) | inactive
30 | COc1cccc2c1C(=O)c1c(O)c3c(c(O)c1C2=O)C[C@@](O)(C(=O)CO)C[C@@H]3O[C@H]1C[C@H](N)[C@H](O)[C@H](C)O1 | 745 nM (active)
31 | O=C(COc1ccc(Cl)cc1)N1CCN(Cc2ccc3c(c2)OCO3)CC1 | inactive
32 | CCCCC(=O)O[C@]1(C(=O)CO)CC[C@H]2[C@@H]3CCC4=CC(=O)CC[C@]4(C)[C@H]3[C@@H](O)C[C@@]21C | inactive
33 | COc1cccc(CCc2ccccc2OCC(CN(C)C)OC(=O)CCC(=O)O)c1 (stereo not given) | inactive
34 | CC(C)=CCC1C(=O)N(c2ccccc2)N(c2ccccc2)C1=O | inactive
35 | O=C(O)CNC(=O)c1ccccc1 | inactive
36 | CCN1CCCC1=O | inactive
37 | O=C1OC(c2ccc(O)cc2)(c2ccc(O)cc2)c2ccccc21 | inactive
38 | CCCCOc1cc(C(=O)NCCN(CC)CC)c2ccccc2n1 | inactive
39 | C[C@]12C=CC(=O)C=C1CC[C@@H]1[C@@H]2[C@@H](O)C[C@@]2(C)[C@H]1CC[C@]2(O)C(=O)CO | inactive
40 | CCCCS(=O)(=O)N[C@@H](Cc1ccc(OCCCCC2CCNCC2)cc1)C(=O)O | inactive
